Results as given in PubChem BioAssay (NCATS).
Records with an inconclusive call do not appear. Calls of active or inactive are those of the source. Calls come from the whole dose curve.

Key:
[1] = qHTS drug screen for cell cycle checkpoint inhibitors in PARPi-resistant BRCA-mutant ovarian cancer cell lines. (AID 1963452); settings: PEO1/OlaR viability, CellTiter-Glo luminescence, 96 h; for Z-AUC: stronger effect = lower value
Method in brief: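 PEO1, PEO4 and PEO1/OlaR ovarian cancer cells, 600 per well, exposed 96 h at 37C to a dilution series. Viability read by CellTiter-Glo luminescence, normalized to DMSO and empty wells; activity summarized as Z-AUC.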

[2] = qHTS for identification of novel therapeutic agents for treatment of microphthalmiaassociated transcription factor (MiT) renal cell carcinoma (RCC) (AID 1963991); settings: CellTiter-Glo, 48 h; for Potency: active = Z-AUC below -0.8 in all three lines; for z-score: stronger effect = lower value
Method in brief: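 Curves over 11 concentrations were fitted to CellTiter-Glo luminescence, scaled between empty wells (0%) and DMSO (100%) viability. Cells were UOK109, UOK124 and UOK145 TFE3-fusion RCC lines at 500/well, exposed 48 hours at 37 C.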

[3] = measured here: PEO1 parental Z-AUC
[4] = TFE3-RCC UOK109 viability, measured here: UOK109 Z-AUC
[5] = TFE3-RCC viability, measured here: UOK124 Z-AUC
[6] = TFE3-RCC viability, measured here: UOK145 Z-AUC
Potency is the fitted concentration of half-maximal effect.

N#Cc1c(NC(=O)c2cccc3ccccc23)sc2c1CCCC2
Z-AUC [1]: -0.477 (inactive)
Z-AUC [1, 3]: -0.695
Z-AUC ([1]; measured here: PEO4 Z-AUC): -0.753
Potency ([2]; TFE3-RCC UOK109 viability): 833 nM (active)
z-score [2, 4]: -1.37
z-score [2, 5]: -1.52
z-score [2, 6]: -1.31

C[C@H]1COc2c(N3CCN(C)CC3)c(F)cc3c(=O)c(C(=O)O)cn1c23
Z-AUC [1]: -0.648 (inactive)
Z-AUC [1, 3]: -0.279
Z-AUC ([1]; measured here: PEO4 Z-AUC): -0.579
z-score [2, 4]: 1.28
z-score [2, 5]: 0.967
z-score [2, 6]: 1.39

COc1cc([C@@H]2c3cc4c(cc3[C@H](O)[C@H]3COC(=O)[C@@H]23)OCO4)cc(OC)c1OC
Potency [1]: 1.23 µM (active)
Z-AUC [1, 3]: -1.51
Z-AUC ([1]; measured here: PEO4 Z-AUC): -1.58
Potency ([2]; TFE3-RCC UOK109 viability): 83.3 nM (active)
z-score [2, 4]: -1.41
z-score [2, 5]: -1.77
z-score [2, 6]: -1.2

COc1ccc(S(=O)(=O)Nc2cccnc2Nc2ccc(O)cc2)cc1
Potency [1]: 1.38 µM (active)
Z-AUC [1, 3]: -1.73
Z-AUC ([1]; measured here: PEO4 Z-AUC): -1.84
Potency ([2]; TFE3-RCC UOK109 viability): 132 nM (active)
z-score [2, 4]: -0.858
z-score [2, 5]: -1.8
z-score [2, 6]: -1.74

CC(Cc1ccc(O)c(O)c1)(NN)C(=O)O (stereo unspecified)
Z-AUC [1]: 1.29 (inactive)
Z-AUC [1, 3]: 0.784
Z-AUC ([1]; measured here: PEO4 Z-AUC): 0.906
z-score [2, 4]: 0.533
z-score [2, 5]: 0.304
z-score [2, 6]: 0.315

Cc1cc(Nc2ncc3c(n2)N(C)C(=O)N(c2cc(NC(=O)c4cccc(C(F)(F)F)c4)ccc2C)C3)n(C)n1
Z-AUC [1]: -1.62 (inactive)
Z-AUC [1, 3]: -1.69
Z-AUC ([1]; measured here: PEO4 Z-AUC): -1.33
Potency ([2]; TFE3-RCC UOK109 viability): 264 nM (active)
z-score [2, 4]: -1.56
z-score [2, 5]: -1.08
z-score [2, 6]: -2.15

O=C1c2cccc(O)c2C(=O)c2c(O)cc(CO)cc21
Z-AUC [1]: 0.225 (inactive)
Z-AUC [1, 3]: -0.222
Z-AUC ([1]; measured here: PEO4 Z-AUC): -0.301
z-score [2, 4]: 0.181
z-score [2, 5]: 0.143
z-score [2, 6]: 0.0189

Nc1ccn(C2CO[C@H](CO)O2)c(=O)n1 (stereo partly specified)
Z-AUC [1]: 0.13 (inactive)
Z-AUC [1, 3]: 0.905
Z-AUC ([1]; measured here: PEO4 Z-AUC): 0.884
z-score [2, 4]: 1.41
z-score [2, 5]: 1.05
z-score [2, 6]: 1.04

COc1cc(OC)c(NC(=O)Nc2cc(C)on2)cc1Cl
Z-AUC [1]: 1.05 (inactive)
Z-AUC [1, 3]: 1.02
Z-AUC ([1]; measured here: PEO4 Z-AUC): 1.3
z-score [2, 4]: 0.422
z-score [2, 5]: 0.71
z-score [2, 6]: 0.616

COc1ccc(Nc2cc(-c3cnc(N)nc3)nc(N3CCOCC3)n2)cn1
Z-AUC [1]: 0.44 (inactive)
Z-AUC [1, 3]: -0.145
Z-AUC ([1]; measured here: PEO4 Z-AUC): 0.339
Potency ([2]; TFE3-RCC UOK109 viability): 526 nM (active)
z-score [2, 4]: -1.16
z-score [2, 5]: -2.53
z-score [2, 6]: -2.08

CC(C(C)N1CC(=O)NC(=O)C1)N1CC(=O)NC(=O)C1 (stereo unspecified)
Z-AUC [1]: 0.386 (inactive)
Z-AUC [1, 3]: 0.374
Z-AUC ([1]; measured here: PEO4 Z-AUC): 0.397
z-score [2, 4]: -0.243
z-score [2, 5]: -1.76
z-score [2, 6]: -0.193
